Values joined by “and” are separate entries in the source; they are usually repeats but may differ in a detail not shown here. Equal entries are not always repeated. Results filed as inconclusive are left out. Active and inactive are the calls of the source. Unless noted, the call rests on the fitted dose curve; in most records, active means well fitted curve in the direction sought with a large enough effect; inconclusive means small, poorly fitted or top-dose-only effect, or another doubt; inactive means no such curve, though single readings can be large; an effect the other way counts as inactive or inconclusive.
Columns and labels:
[1] = Cell Viability - SH-SY5Y (AID 544); details: SH-SY5Y neuroblastoma cell viability; viability change, negative = cytotoxic: at 92.2 µM (top of the series);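 further: cells exposed to compound for 40 hours; nearly all actives have a fitted effect of over 55% in size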; further: potency means the concentration at half of the fitted maximal effect
Summary of the method: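 Cells were plated at 1500 per well and allowed 5 hr at 37 °C. Compounds were added across a concentration range and incubated 40 hr at 37 °C. CellTiter-Glo was added for 20 min at room temperature before luminescence reading.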

[2] = Cell Viability - Renal Proximal Tubule (AID 545);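 further: cells exposed to compound for 40 hours; nearly all actives have a fitted effect of over 40% in size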
Summary of the method: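 Rat kidney proximal tubule cells, freshly isolated; 1000 cells/well, 5 hr settle, compound 40 hr 37 °C. CellTiter-Glo 20 min RT, luminescence read. AC50 by standard Hill fit.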

[3] = Cellular Toxicity (caspase-3) Hek293 (AID 664); details: HEK293 caspase-3 activation, DMSO = 0%, 100 µM tamoxifen = 100%; at 92.2 µM (top of the series);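 further: cells exposed to compound for 16 h at 37 °C before readout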
Summary of the method: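 qHTS, HEK293 (human embryonic kidney), 16 h cpd exposure in complete medium. Caspase-3/7 activation = luminescence increase; normalized to DMSO/100 uM tamoxifen; Hill-fit AC50.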

[4] = Cell Viability - LYMP2-003 (AID 965);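 further: cells exposed to compounds for 24 h before reading; nearly all actives have a fitted effect of over 50% in size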; further: potency means the concentration at half of the fitted maximal effect
Summary of the method: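 CellTiter-Glo luminescence (cellular ATP) after 24 h compound exposure at 37 C in complete medium; 2500 cells/well, 5 h settling beforehand. Concentration-response fitted to standard Hill equation for AC50. Tetraoctylammonium bromide served as positive control.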

[5] = Cell Viability - LYMP2-009 (AID 968); further: nearly all actives have a fitted effect of over 55% in size; further: potency means the concentration at half of the fitted maximal effect
[6] = Cell Viability - LYMP2-013 (AID 970); further: nearly all actives have a fitted effect of over 55% in size; further: potency means the concentration at half of the fitted maximal effect
Summary of the method: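 Cytotoxicity is scored as a concentration-dependent drop in intracellular ATP in human lymphoblastoid cells after 24 hr compound exposure at 37 C. ATP is quantified by luciferase luminescence, and AC50 values come from Hill-equation modeling.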

[7] = Cell Viability - LYMP2-019 (AID 973); further: nearly all actives have a fitted effect of over 55% in size; further: potency means the concentration at half of the fitted maximal effect
Summary of the method: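 Cytotoxicity is scored as a concentration-dependent drop in cellular ATP after cells (2500/well) receive compound for 24 hr at 37 C. Tetraoctylammonium bromide serves as positive control.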

[8] = Cell Viability - LYMP2-008 (AID 980); further: nearly all actives have a fitted effect of over 60% in size; further: potency means the concentration at half of the fitted maximal effect
Summary of the method: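 Cells seeded at 2500/well and rested 5 hr at 37 C; compounds added over a concentration range and incubated 24 hr at 37 C; CellTiter-Glo added, 30 min at room temperature; luminescence read and AC50 fitted with Hill model.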

[9] = Cell Viability - LYMP2-012 (AID 982); further: potency means the concentration at half of the fitted maximal effect
[10] = Cell Viability - LYMP2-020 (AID 986); further: nearly all actives have a fitted effect of over 55% in size; further: potency means the concentration at half of the fitted maximal effect
Summary of the method: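 Seed 2500 cells per well and incubate 5 hr at 37 C. Add compounds at a concentration series and incubate 24 hr at 37 C. Add CellTiter-Glo, wait 30 min at RT, read luminescence, and fit a Hill curve for AC50.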

[11] = Cell Viability - LYMP2-022 (AID 987); further: nearly all actives have a fitted effect of over 55% in size; further: potency means the concentration at half of the fitted maximal effect;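 on viability change, negative = cytotoxic: 0% = DMSO alone and full effect = tetraoctylammonium bromide at 92 µM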
Summary of the method: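 Cells were seeded at 2500 per well, rested 5 hr at 37 C, and treated with titrated compounds for 24 hr at 37 C. Cellular ATP was then quantified by luciferase luminescence, and AC50 values were derived from Hill-modelled concentration-response curves.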

[12] = Cell Viability - LYMP1-002 - Assay at 40 hr (AID 994);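 further: 0% = DMSO only and full inhibition = 92 µM tetraoctylammonium bromide; nearly all actives have a fitted effect of over 60% in size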
Summary of the method: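 Cells are plated at 2500 per well and rested 5 hr at 37 C. Compounds are added and incubated 40 hr at 37 C. CellTiter-Glo reagent is added for 30 min at room temperature before luminescence is read.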

[13] = biological target: Tumor necrosis factor (Homo sapiens) (UniProt P01375); experiment: qHTS assay to identify small molecules that stimulate Tumor Necrosis Factor-alpha (TNF-alpha) secretion (AID 651757; active means well fitted curve in the direction sought with a large enough effect in the signal ratio; the % refers to the signal ratio; further: 0% is about no effect)
Summary of the method: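 Human monocytic THP-1 cells are plated, treated with compound and held at 37 C for 17 hrs. Labeled anti-TNF-alpha antibody mixture is then added; after 3 hr at room temperature, TR-FRET signal reports secreted TNF-alpha.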

[14] = Cell Viability - H-4-II-E (AID 543);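 further: cells exposed to compound for 40 hours; on the % scale 0 is the no-effect control and ±100 the full control effect; nearly all actives have a fitted effect of over 35% in size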
Summary of the method: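 Cells seeded at 1500 per well and rested 5 hr; compounds added; 40 hr incubation at 37 °C; CellTiter-Glo added, 20 min at room temperature; luminescence read. Hill-equation fits gave AC50.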

[15] = Cell Viability - LYMP2-025 (AID 976);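 further: plate controls were DMSO only for no effect and tetraoctylammonium bromide control for full effect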
Summary of the method: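 Acute cytotoxicity is scored as a concentration-dependent fall in intracellular ATP, measured by luciferase luminescence, in human lymphoblastoid LYMP2-025 cells exposed to compound for 24 hours at 37 C. AC50 values come from standard Hill fits.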

[16] = Cell Viability - LYMP2-002 (AID 977);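 further: plate controls were DMSO only for no effect and 92 µM tetraoctylammonium bromide for full effect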
Summary of the method: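 In this qHTS viability screen, 2500 human lymphoblastoid cells per well receive compound for 24 hr at 37 C, and luciferase-based ATP luminescence gives the viability signal. Tetraoctylammonium bromide serves as positive control.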

[17] = Cell Viability - LYMP2-006 (AID 978); further: on the % scale 0 is the no-effect control and ±100 the full control effect; nearly all actives have a fitted effect of over 60% in size
Summary of the method: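 qHTS, 1536-well; 2500 cells/well, 5 hr 37 C; cpd 24 hr 37 C; CellTiter-Glo 30 min RT; luminescence. Tetraoctylammonium bromide pos. ctrl. AC50 via Hill eqn.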

[18] = Cell Viability - LYMP2-026 (AID 989); further: on the % scale 0 is the no-effect control and ±100 the full control effect; nearly all actives have a fitted effect of over 50% in size
Summary of the method: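 Cells are seeded at 2500 per well and held 5 hr at 37 C. Compounds are added in concentration series for 24 hr, then CellTiter-Glo reagent is applied and luminescence read.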

[19] = qHTS assay for small molecule agonists of retinoid X receptor alpha signaling (AID 588544; calls by dose curve;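 on activation: 0% = DMSO basal wells and 100% = reference agonist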); details: HEK293T RXRa-UAS-bla, beta-lactamase reporter, 18 h; 530 nm emission
[20] = biological target: Retinoic acid receptor RXR-alpha (Homo sapiens) (UniProt P19793); experiment: as above
Sequence of Retinoic acid receptor RXR-alpha (Homo sapiens) (P19793 whole entry, looked up): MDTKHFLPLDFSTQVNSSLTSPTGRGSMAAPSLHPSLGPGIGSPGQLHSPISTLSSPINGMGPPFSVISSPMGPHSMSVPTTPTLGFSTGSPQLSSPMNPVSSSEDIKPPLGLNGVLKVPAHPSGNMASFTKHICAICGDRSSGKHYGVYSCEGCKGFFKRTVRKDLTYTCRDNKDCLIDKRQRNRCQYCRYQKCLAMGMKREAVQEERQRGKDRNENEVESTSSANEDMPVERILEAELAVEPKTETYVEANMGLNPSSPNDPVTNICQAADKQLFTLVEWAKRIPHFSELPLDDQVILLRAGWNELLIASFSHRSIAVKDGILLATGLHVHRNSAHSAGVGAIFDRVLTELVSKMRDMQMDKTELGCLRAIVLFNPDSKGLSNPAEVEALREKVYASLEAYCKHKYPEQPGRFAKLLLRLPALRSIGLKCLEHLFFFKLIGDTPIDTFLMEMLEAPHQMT

Sequence of Tumor necrosis factor (Homo sapiens) (P01375 whole entry, looked up): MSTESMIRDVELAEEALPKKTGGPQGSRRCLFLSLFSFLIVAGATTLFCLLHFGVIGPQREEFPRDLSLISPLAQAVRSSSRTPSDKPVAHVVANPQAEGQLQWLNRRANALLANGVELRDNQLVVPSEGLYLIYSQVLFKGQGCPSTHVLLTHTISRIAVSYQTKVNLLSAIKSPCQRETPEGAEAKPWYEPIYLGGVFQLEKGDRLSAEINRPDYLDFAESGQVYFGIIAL

OC[P+](CO)(CO)CO
inactive: Potency [1] | outcome [2] | caspase-3 activation [3] 0.818% | Potency [12] | outcome [13]
active: Potency [4] 25.1 µM | Potency [5] 25.1 µM | Potency [6] 31.6 µM | Potency [7] 15.8 µM | Potency [8] 39.8 µM | Potency [9] 15.8 µM | Potency [10] 12.6 µM | Potency [11] 12.6 µM

O=NN1CCCCC1
5.16%: max response [19]
inactive: Potency [14] | Potency [1] | outcome [2] | caspase-3 activation [3] -0.0969% | Potency [4] | Potency [5] | Potency [6] | Potency [7] | Potency [15] | Potency [16] | Potency [17] | Potency [8] | Potency [9] | Potency [10] | Potency [11] | Potency [18] | Potency [12] | outcome [20] | outcome [13]

O=C(O)C(Cl)(Cl)Br
-15.6%: max response [19]
inactive: Potency [14] | Potency [1] | outcome [2] | caspase-3 activation [3] 1.91% | Potency [4] | Potency [5] | Potency [6] | Potency [7] | Potency [15] | Potency [16] | Potency [17] | Potency [8] | Potency [9] | Potency [10] | Potency [11] | Potency [18] | Potency [12] | outcome [20] | outcome [13]

COC(=O)c1ccccc1N
-15.1%: max response [19]
inactive: Potency [14] | Potency [1] | outcome [2] | caspase-3 activation [3] -1.69% | Potency [4] | Potency [5] | Potency [6] | Potency [7] | Potency [15] | Potency [16] | Potency [17] | Potency [8] | Potency [9] | Potency [10] | Potency [11] | Potency [18] | Potency [12] | outcome [20] | outcome [13]

C=CC=O
-0.594%: max response [19]
active: viability change, negative = cytotoxic [1] -91.6%
inactive: Potency [14] | outcome [2] | caspase-3 activation [3] 0.46% | Potency [4] | Potency [5] | Potency [6] | Potency [7] | Potency [15] | Potency [16] | Potency [17] | Potency [8] | Potency [9] | Potency [10] | Potency [11] | Potency [18] | Potency [12] | outcome [20] | outcome [13]

Nc1ccc(-c2ccc(N)cc2)cc1
-10.1%: max response [19]
inactive: Potency [1] | outcome [2] | caspase-3 activation [3] 0.43% | Potency [4] | Potency [5] | Potency [6] | Potency [7] | Potency [15] | Potency [16] | Potency [17] | Potency [8] | Potency [9] | Potency [10] | Potency [11] | Potency [18] | Potency [12] | outcome [20]

C=CC#N
inactive: Potency [14] | Potency [1] | outcome [2] | caspase-3 activation [3] -0.49% | Potency [4] | Potency [5] | Potency [6] | Potency [7] | Potency [15] | Potency [16] | Potency [17] | Potency [8] | Potency [9] | Potency [10] | Potency [11] | Potency [18] | Potency [12] | outcome [20] | outcome [13]
6.79%: max response [19]

CCOP(=O)(OCC)OCC
inactive: Potency [14] | Potency [1] | outcome [2] | caspase-3 activation [3] 0.845% | Potency [4] | Potency [5] | Potency [6] | Potency [7] | Potency [15] | Potency [16] | Potency [17] | Potency [8] | Potency [9] | Potency [10] | Potency [11] | Potency [18] | Potency [12] | outcome [20] | outcome [13]
-8.04% and -7.35%: max response [19]

c1ccc(C2CO2)cc1 (centres undefined)
-3.27%: max response [19]
inactive: Potency [14] | Potency [1] | outcome [2] | caspase-3 activation [3] -0.153% | Potency [4] | Potency [5] | Potency [6] | Potency [7] | Potency [15] | Potency [16] | Potency [17] | Potency [8] | Potency [9] | Potency [10] | Potency [11] | Potency [18] | Potency [12] | outcome [20] | outcome [13]

NC1CCC(CC2CCC(N)CC2)CC1 (centres undefined)
inactive: Potency [14] | Potency [1] | outcome [2] | caspase-3 activation [3] -0.935% | Potency [4] | Potency [5] | Potency [6] | Potency [7] | Potency [15] | Potency [16] | Potency [17] | Potency [8] | Potency [9] | Potency [10] | Potency [11] | Potency [18] | Potency [12] | outcome [20] | outcome [13]
8.4%: max response [19]

O=Cc1ccc(Cl)cc1Cl
-11.7%: max response [19]
inactive: Potency [14] | Potency [1] | outcome [2] | caspase-3 activation [3] -1.13% | Potency [4] | Potency [5] | Potency [6] | Potency [7] | Potency [15] | Potency [16] | Potency [17] | Potency [8] | Potency [9] | Potency [10] | Potency [11] | Potency [18] | Potency [12] | outcome [20] | outcome [13]

C=CC(=O)OCCN(C)C
-14.1%: max response [19]
inactive: Potency [14] | Potency [1] | outcome [2] | caspase-3 activation [3] -0.126% | Potency [4] | Potency [5] | Potency [6] | Potency [7] | Potency [15] | Potency [16] | Potency [17] | Potency [8] | Potency [9] | Potency [10] | Potency [11] | Potency [18] | Potency [12] | outcome [20] | outcome [13]

CCBr
inactive: Potency [14] | Potency [1] | outcome [2] | caspase-3 activation [3] 2.63% | Potency [4] | Potency [5] | Potency [6] | Potency [7] | Potency [15] | Potency [16] | Potency [17] | Potency [8] | Potency [9] | Potency [10] | Potency [11] | Potency [18] | Potency [12] | outcome [20] | outcome [13]
-3.72%: max response [19]

O=[N+]([O-])c1cc(Cl)c(Cl)cc1Cl
10.7%: max response [19]
inactive: Potency [14] | Potency [1] | outcome [2] | caspase-3 activation [3] -4.07% | Potency [4] | Potency [5] | Potency [6] | Potency [7] | Potency [15] | Potency [16] | Potency [17] | Potency [8] | Potency [10] | Potency [11] | Potency [18] | Potency [12] | outcome [20] | outcome [13]

c1ccc(OCC2CO2)cc1 (centres undefined)
6.69%: max response [19]
inactive: Potency [14] | Potency [1] | outcome [2] | caspase-3 activation [3] 0.633% | Potency [4] | Potency [5] | Potency [6] | Potency [7] | Potency [15] | Potency [16] | Potency [17] | Potency [8] | Potency [9] | Potency [10] | Potency [11] | Potency [18] | Potency [12] | outcome [20] | outcome [13]

COC(=O)Nc1cccc(OC(=O)Nc2cccc(C)c2)c1
inactive: outcome [2] | caspase-3 activation [3] 0.0585% | Potency [4] | Potency [5] | Potency [6] | Potency [7] | Potency [15] | Potency [16] | Potency [17] | Potency [8] | Potency [9] | Potency [10] | Potency [11] | Potency [18] | Potency [12] | outcome [20] | outcome [13]
14%: max response [19]
active: Potency [1] 39.8 µM
